Screening data (PubChem BioAssay)
HCV inh: qHTS Assay for Inhibitors of Hepatitis C Virus (HCV); Potency, µM (doses to about 41.8 µM), hits mostly inhibitors; AID 651820, 2012; Huh7.5.1 HCVcc-Cre infection, luciferase reporter, 44 h; 340,000 tested, 3.4% active
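Infectious HCV cell culture screen: compound-treated cells (1,000/well, pre-plated 4 h) are infected with HCVcc-Cre at roughly 0.5 moi and grown 44 h. Infection is quantified by luciferase signal after 15 min substrate incubation at room temperature.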
Pf growth 96h: Primary qHTS for delayed death inhibitors of the malarial parasite plastid, 96 hour incubation; P. falciparum luciferase reporter growth, 96 h; 320,000 tested, 6.9% active; AID 504834, 2011; Potency, µM (top dose mostly 28.7 µM), hits mostly inhibitors
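Parasite growth measured via integrated firefly luciferase reporter in P. falciparum. Infected erythrocytes at 2% hematocrit, 0.05% parasitemia final were treated 96 hours at 37 C under 5% CO2, and luminescence was read.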
AMA1-RON2 inh: qHTS for Inhibitors of AMA1-RON; Towards Development of Antimalarial Drug Lead: Primary Screen; Plasmodium falciparum AMA1 (3D7) - RON2 peptide interaction; AlphaScreen AMA1-biotinylated RON2 peptide binding; Potency, µM (titrated, usually from 58.2 µM), usual class: inhibitors; 360,000 tested, 0.2% active; AID 720542, 2013; further: nearly all actives have a fitted effect of over 45% in size
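AMA1 (3D7) with his tag at 25 nM final met compounds first, then biotinylated RON2 peptide at 25 nM; detection used donor plus acceptor beads, 10 µg/mL apiece, read by AlphaScreen after 30 min at room temperature.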
Pf growth 48h: Primary qHTS for delayed death inhibitors of the malarial parasite plastid, 48 hour incubation; P. falciparum luciferase growth in erythrocytes, 48 h; Potency, µM (highest dose often 28.7 µM), most hits filed as inhibitors; 310,000 tested, 5.9% active
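A one-generation exposure of luciferase-tagged malaria parasites in RPMI 1640/Albumax erythrocyte culture, 37 C and 5% CO2. Inhibition is inferred from decreased luminescence after adding detection reagent.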
Hits are given with their value; . = inactive; ? = inconclusive; / = not tested or not shown; [ ] = another dose, or the depositor's remark. In the library only some 11% were active in any assay of this set; here they are far more common. The call rests on the fitted dose curve; in most records, active means well fitted curve in the direction sought with a large enough effect; inconclusive means small, poorly fitted or top-dose-only effect, or another doubt; inactive means no such curve, though single readings can be large; an effect the other way counts as inactive or inconclusive.

SMILES | HCV inh | Pf growth 96h | AMA1-RON2 inh | Pf growth 48h
COc1cc(N)c(Cl)cc1C(=O)OCC(=O)N1CCCCCC1 | . | . | . | .
Cc1ccc(Oc2c(C(N)=O)cc([N+](=O)[O-])cc2[N+](=O)[O-])cc1 | 3.55µM | ? | .[2.32 µM] | .
CC(C)c1onc(C(=O)N2CCN(c3ccccc3)CC2)c1[N+](=O)[O-] | . | ? | . | 5.22µM
CN(Cc1ccc(Cl)cc1)C(=O)CCl | ? | ? | . | ?
COc1ccc(CC(=O)Nc2cc(S(=O)(=O)Nc3ccc(OC)cc3)ccc2OC)cc1 | 12.6µM | / | . | /
CCOC(=O)c1[nH]c(C)c(C(=O)OCC(=O)N(C)C2CCS(=O)(=O)C2)c1C (centres undefined) | . | . | . | .
Cc1ccc(/C=C/C(=O)Nc2ccc(S(N)(=O)=O)cc2)o1 | ? | . | . | .
CN1CCN(CCOc2cccc(Cl)c2)CC1 | . | 10µM | . | .
O=C(NCCS(=O)(=O)N1CCN(c2cccc(Cl)c2)CC1)c1ccco1 | . | ? | . | .
O=C(COC(=O)c1cccnc1Cl)Nc1ccc(N2CCOCC2)cc1 | / | / | . | /
Cc1nn(CC(=O)Nc2ccc(C(=O)N3CCCCC3)cc2)c(=O)c2ccccc12 | . | / | . | .
CCOC(=O)C1=C(C)NC(C)=C(C(=O)OCC)C1C(=O)OCC(=O)NCc1ccccc1OC | ? | / | . | /
CC(C)(C)C(=O)N1CCN(c2ccc(NC(=O)c3ccc([N+](=O)[O-])o3)cc2)CC1 | ? | 7.4µM | . | ?
CC(=O)O[C@@H]1C[C@H]2C(C)(C)C(=O)C=C[C@]2(C)[C@H]2CC[C@@]3(C)[C@H](c4ccoc4)OC(=O)[C@H]4O[C@]43[C@@]21C | ? | 3.3µM | . | 1.7µM
NC(=O)CC(NC(=O)Cc1cccc2ccccc12)c1ccc(NC2CC3CCC2C3)c([N+](=O)[O-])c1 (centres undefined) | 11µM | ? | . | .
CN1CCc2nc(NC(=O)c3cccc(S(=O)(=O)N4CCc5ccccc54)c3)sc2C1 | ? | . | . | 5.9µM
COC1=CC(=O)OC(c2ccccc2C(F)(F)F)C1 (centres undefined) | / | / | . | /
Cn1nc(C(=O)Nc2ccccc2N2CCCC2)c2ccccc2c1=O | 11µM | . | . | ?
Cc1cc(O)ccc1Nc1nc(-c2sc(N)nc2C)cs1 | ? | . | . | .
O=C1C=C(Nc2ccccc2O)c2ccccc2C1=O | ? | 9.28µM | . | 10.4µM
Cc1ccccc1OCC(=O)NCC(=O)N/N=C/c1ccc(Br)o1 | . | . | . | .
O=C1NC2(CCCCC2)C(=O)N1/N=C/c1ccccc1Br | . | . | . | 3.29µM
Cc1cccc(NCC(=O)N/N=C\c2ccc[nH]2)c1 | 8.9µM | . | . | .
Cc1nnc(SCC(=O)NC(C)(C)C)n1NCc1c(F)cccc1Cl | . | 2.3µM | . | .
CC(C)Nc1nc(NNc2nc(Cl)nc(NC(C)(C)C)n2)nc(NC(C)C)n1 | . | 13µM | . | ?
SMILES | HCV inh | Pf growth 96h | AMA1-RON2 inh | Pf growth 48h
O=C(Nc1ccc(N2CCN(C(=O)c3ccc(Cl)cc3)CC2)cc1)c1ccc([N+](=O)[O-])o1 | 10µM | ? | . | 3.3µM
CCCCCCCNC(=O)C1(CC2CC(c3cccc(Br)c3)=NO2)CCN(C(=O)OC(C)(C)C)CC1 (centres undefined) | . | 4.7µM | . | ?
COc1cccc(NC(=O)Nc2nc(SC)ns2)c1 | . | . | . | .
CC(C)C(NC(=S)Nc1ccccc1)C(=O)O (centres undefined) | . | ? | . | .
COc1ccc(-n2c(=S)[nH]c3c(sc(=S)n3-c3ccccc3)c2=O)c(OC)c1 | . | . | . | .
Cc1ccc(C)c(OCCC(=O)Nc2cccc(S(=O)(=O)N3CCCCC3)c2)c1 | ? | ? | .[11.6 µM] | 11.7µM
COc1ccc(-c2cc(C(=O)Nc3cccnc3)no2)cc1OC | ? | . | . | .
CN1CCOC(=O)/C1=N/Nc1cc(Cl)ccc1Cl | . | . | ? | .
Nc1nc(SCC(=O)NCC2CCCO2)[nH]c(=O)c1NC(=O)c1ccc(F)c(F)c1 (centres undefined) | . | 17µM | . | .
Cn1c(=O)c2c(SCC(=O)N3CCCC3)nc(CC(C)(C)C)nc2n(C)c1=O | . | 13µM | . | .
CC(=O)O[C@@]12CO[C@@H]1C[C@H](O)[C@@]1(C)C(=O)[C@H](O)C3=C(C)[C@@H](OC(=O)[C@H](O)[C@@H](NC(=O)c4ccccc4)c4ccccc4)C[C@@](O)([C@@H](OC(=O)c4ccccc4)C12)C3(C)C (some centres undefined) | . | 0.074µM | . | 0.074µM
COc1ccccc1Nc1nc(-c2sc(NC(=O)CC(C)C)nc2C)cs1 | ? | 1.9µM | . | ?
COC(=O)[C@H]1[C@H]2C[C@@H]3c4[nH]c5ccccc5c4CCN3C[C@H]2C[C@@H](OC(=O)c2cc(OC)c(OC)c(OC)c2)[C@@H]1OC | / | . | / | 0.38µM
OC(COc1cccc2ccccc12)CN1CCN(c2ccccc2)CC1 (centres undefined) | . | . | ? | .
O=C(CN1C(=O)c2ccccc2C1=O)OCC(=O)c1ccccc1 | . | ? | . | .
CCC(=O)Nc1ccc(NC(=O)CSc2nnnn2Cc2ccccc2)cc1C | . | . | . | .
CCCNC1=CC(=O)CC(C)(C)C1 | . | ? | . | .
Cc1ccc(C(=O)CSc2nnc(-c3ccco3)n2CC2CCCO2)cc1 (centres undefined) | . | ? | . | .
CC/C(=N/Nc1ccccc1Cl)c1cnnc(-c2ccccc2)n1 | ? | 1.04µM | . | 2.33µM
CC(=O)Nc1ccc(Nc2ccc3c4c(cc(=O)n3C)-c3ccccc3C(=O)c24)cc1 | . | ? | . | .
CC1CCc2c(sc(NC(=O)c3ccc(N4C(=O)CCC4=O)cc3)c2C(N)=O)C1 (centres undefined) | ? | ? | . | .
CN1\C(=C/C=C/C=C/C=[N+](C)C)C(C)(C)c2ccccc21 | . | ? | 22.4µM | ?
CCOc1cc(C)nc(NCc2ccccc2)n1 | . | ? | . | /
COc1ccc(C(C)(C)NC(=O)C2CCC(=O)N(CCCN3CCCC3=O)C2)cc1 (centres undefined) | . | ? | . | ?
CCC1=C(OC(=O)N(CC)CC)N2C(=O)OC(=NCc3ccccc3)[C@]2(C)[C@H]2C1=CC[C@H]1C(=O)NC(=O)[C@H]12 | .[8.37 µM] | . | . | ?
CC1=CC(=C(C#N)C#N)C=C(C)N1CCN1CCN(C(=O)Nc2ccc(Cl)c(Cl)c2)CC1 | ? | ? | . | ?
COc1ccc2[nH]c3c(c2c1)CCN1C(=O)N([C@@H](C)C(=O)NC2CCCCC2C)C(=O)[C@]31C (some centres undefined) | . | 12µM | . | 9.3µM
Cc1ccc(-c2nc(CCNC(=O)c3ccco3)cs2)cc1 | 10µM | ? | . | ?
O=C(CCC(=O)c1ccc(Oc2ccccc2)cc1)Nc1ccc(C(=O)O)cc1 | . | ? | . | .
O=C(N/N=C/c1c(O)ccc2ccccc12)c1ccc(CO)nc1 | 11µM | . | . | ?
